# Bioassay records (PubChem BioAssay)
# tim10-1 inh: tim10-1 yeast growth inhibition; 2.2% of 330,000 active; S. cerevisiae tim10-1 ts strain growth, BacTiter-Glo, 24 h; inhibition, % at 20 µM; AID 463190;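 active = inhibition of at least 40%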;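 also: mutant grown at 25 °C; 0% = DMSO wells with yeast and 100% = wells holding no yeast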
# TIM10 inh: TIM10 yeast growth inhibition; S. cerevisiae TIM10 strain growth, BacTiter-Glo luminescence, 24 h; 1.4% of 330,000 active; inhibition, % at 10 µM;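 active = inhibition of 40% or more at the single tested concentration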;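 also: wild-type TIM10 isogenic control strain grown at permissive 25 °C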
# NALP3 yeast inh: inhibitors of NALP3 inflammasome in yeast | 0.39% of 330,000 active | inhibition, % at 10 µM | AID 2825 | Yeast reconstituted NLRP3/ASC/caspase-1, beta-gal luminescence, 24 h;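 active = inhibition of 50% or more; inactive = inhibition below 50%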;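 also: plate controls were induced DMSO wells for no effect and uninduced yeast grown without galactose for full effect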
# NALP1 inh: blocks the NALP1 inflammasome reconstituted in yeast | S. cerevisiae NALP1/ASC/caspase-1 growth, X-gal OD620, 72 h | inhibition, % at 10 µM | 0.61% of 280,000 active; in the data active = inhibition mostly above about 24%, no sharp cut-off; inactive = mostly below about 32%
# tim23-1 inh: growth inhibitors of tim23-1 mutant yeast | AID 463212 | S. cerevisiae tim23-1 growth, BacTiter-Glo luminescence, 24 h | 1.3% of 330,000 active | inhibition, % at 20 µM;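 active = growth inhibition of the mutant yeast at or above 50%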;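 also: temperature-sensitive mutant grown at 25 °C; plate controls were DMSO-treated mutant yeast for no effect and medium wells lacking yeast for full effect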
# tim10-1 confirm: tim10-1 yeast growth inhibition, confirmed. shares compounds with tim10-1 inh. S. cerevisiae tim10-1 ts strain growth, BacTiter-Glo, 24 h. inhibition, % at 20 µM. 56% of 7,400 active. AID 463213;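 active = inhibition of yeast growth at or above a set limit in either of two repeat tests at 20 µM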;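 also: tim10-1 mutant grown at permissive 25 °C to find synthetic lethal compounds; 0% = DMSO yeast wells and 100% = medium wells without yeast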
# * hit, by the source's call; · = not tested or not shown. Shown are actives, neighbours in structure and some others; about 4.1% of the full set was active somewhere.
SMILES,tim10-1 inh,TIM10 inh,NALP3 yeast inh,NALP1 inh,tim23-1 inh,tim10-1 confirm
COc1cc(CNCc2ccc(Br)cc2)cc(OC)c1,17.9,11.4,29.9,21.7,4.4,·
O=C(NC(=S)NCCc1ccc(Cl)cc1)c1ccco1,48.0*,34.6,29.6,18.2,30.1,24.0
CNC(=O)CSc1cnc2ccccc2n1,17.1,0.8,2.9,-10.9,11.3,·
CC(=O)Oc1ccc2c(=O)c(-c3ccccc3)coc2c1,42.5*,21.6,30.4,10.8,35.2,32.0*
CCSc1nnc(NC(=O)c2cc(C)nc3ccccc23)s1,19.2,3.5,21.2,22.5,-3.7,·
CC(C)N1C(=O)/C(=C\c2nc3ccccc3c(=O)[nH]2)c2ccccc21,·,·,·,27.0,·,·
COc1ccc(/C(N)=N/OC(=O)CCc2ccccc2)cc1,26.3,33.1,18.9,8.7,49.4,·
COCCNC(=S)N/N=C(\C)c1cccc(C(F)(F)F)c1,45.2*,34.1,3.6,-0.1,25.8,14.7
O=C(NC1Cc2ccccc2C1)c1cc(COc2ccc(F)cc2Cl)on1,17.2,0.8,0.7,-4.6,6.1,·
CCn1c(CC(=O)Nc2ccccc2)nnc1SCc1nc2ccccc2c(=O)[nH]1,-2.4,-7.6,10.3,·,-1.3,·
COc1ccc(NC(=O)CSc2n[nH]c(=O)n2C2CC2)cc1OC,2.9,-1.4,9.2,·,25.9,·
Cc1nc2c(-c3ccccc3)cnn2c(N)c1-c1ccccc1,43.3*,29.6,10.0,36.0,39.0,39.5*
COc1cc(/C=C2\CC/C(=C\c3cc(OC)c(O)c(OC)c3)C2=O)cc(OC)c1O,23.9,-13.9,-0.7,22.0,10.3,·
Cc1cc(/C=C2/SC(=S)N(c3cccc(C(F)(F)F)c3)C2=O)c(C)n1-c1cccnc1,49.7*,30.1,3.5,·,27.1,25.1
C/C(=N\NC(=O)c1cc2ccccc2cc1O)c1ccccn1,60.0*,-21.8,19.9,9.0,28.9,-29.6
Nc1ccccc1Nc1cc(-c2ccccc2)nn1-c1cccc(Cl)c1,44.5*,20.1,21.9,25.3,48.3,15.8
CCCCN(C)C(=O)Cn1cnc2sc(C)c(S(=O)(=O)N3CCN(c4ccccc4OC)CC3)c2c1=O,6.6,-4.3,-11.2,-24.8,8.9,·
CCCCC(=O)N/N=C/c1ccc(-c2ccc([N+](=O)[O-])cc2)o1,24.8,-2.0,10.9,22.8,22.6,·
Cc1nc(C)c(-c2nnc(-c3ccc(C(C)(C)C)cc3)o2)cc1C(=O)NN,29.2,7.7,15.1,13.6,18.3,·
CCc1ccc(/C=C2/C(=O)N(C)C(=S)N2CC(=O)OC)s1,42.7*,39.1,8.0,3.9,46.0,44.2*
CCN1CCN(C(=O)c2cc3cc4cc(OC)ccc4nc3s2)CC1,6.2,-6.0,15.6,-1.2,5.3,·
O=C(c1ccc2c(c1)OCO2)N1CCC2(CC1)Oc1ccc(F)cc1C(=O)C21CC(c2ccccc2)=NO1 (stereo unspecified),41.8*,-11.9,-4.8,7.3,-1.6,34.5*
O=C(Nc1ccc(Br)cc1)c1cccc2c1C(=O)N(C1CCCCC1)C2,55.0*,-2.0,-1.1,2.7,40.5,9.4
CCOC(=O)c1cc(-c2cccs2)nc2c1c(C)nn2-c1ccccn1,51.9*,32.1,20.0,-6.4,40.6,39.7*
CC1CCN(CCCN2C(=O)C3C(C(=O)Nc4ccc(Cl)cc4)C4C=CC3(O4)C2C(=O)NC2CCCCC2)CC1 (stereo unspecified),-27.1,6.9,3.7,5.5,9.2,·
SMILES,tim10-1 inh,TIM10 inh,NALP3 yeast inh,NALP1 inh,tim23-1 inh,tim10-1 confirm
Cc1cccc(-c2cccc(NC(=O)C3CCCN(C(=O)c4csc(C)n4)C3)c2)c1 (stereo unspecified),29.2,1.4,13.5,20.5,31.2,·
O=C(Cc1ccsc1)NCC(=O)Nc1ccc(F)c(F)c1,4.0,1.3,6.3,8.7,20.7,·
COc1ccc(CNC(=S)N/N=C/c2ccncc2)cc1,35.3,33.9,5.0,11.8,-14.2,·
NC(=O)CC1NC(=O)c2ccccc21 (stereo unspecified),7.3,2.4,5.6,1.0,9.3,·
N/C(=N\OC(=O)CCCc1ccccc1)c1ccccc1Cl,50.4*,30.8,1.9,11.6,49.2,59.4*
O=C(Nc1ccc(NC(=O)c2ccc([N+](=O)[O-])o2)cc1Cl)c1ccco1,-6.3,26.5,12.3,-1.2,47.5,·
CN1CCC(=NNC(=O)CSc2ccc(Cl)cc2)CC1,-2.6,2.2,-5.4,1.5,5.2,·
COC(=O)NNC(=O)COc1ccc2ccccc2c1Br,45.5*,21.6,9.9,29.0,29.9,24.6
COc1cc(-c2c(C#N)c(N)nc3[nH]c(=S)[nH]c(=O)c23)ccc1O,-2.4,-2.1,20.6,-4.3,-6.4,·
Cc1cccc2nc(COc3ccc(Cl)c4cccnc34)cn12,40.5*,28.0,35.2,-12.0,44.0,35.7*
CCOC(=O)c1c(C)[nH]c(C(=O)Nc2ccc3c(c2)OCO3)c1C,42.9*,38.6,28.8,15.5,45.1,31.7*
CCc1ccc(CNC(=O)c2cc3c(C)nc4ccccc4c3o2)cc1,42.6*,-3.9,18.4,38.6,42.7,16.6
O=C(O)CCC(=O)Nc1cccc2cccnc12,72.4*,12.6,8.9,-4.9,-2.3,1.0
CC1=NOC(=O)/C1=C/c1ccc2c(c1)OCO2,-8.2,-1.8,-9.0,10.5,23.4,·
Cc1ccc(NC(=O)C(C)N2C(=O)C3C4CC(C(Br)C4Br)C3C2=O)cc1 (stereo unspecified),47.6*,24.5,-4.7,7.9,19.1,31.8*
Cc1ccc(S(=O)(=O)N2CCCCC2CCNC(=O)C(=O)NCc2ccco2)cc1 (stereo unspecified),42.3*,0.5,20.0,·,36.6,13.4
Cc1ccc(O)c(O)c1,9.0,-9.8,·,·,12.1,·
O=C(NN1CCOCC1)c1cc(S(=O)(=O)Nc2cccc(C(F)(F)F)c2)ccc1Cl,13.3,10.2,8.9,15.8,-0.8,·
CC(C)Oc1ccccc1C1Nc2ccccc2C(=O)N1c1ccc2c(c1)OCCO2 (stereo unspecified),45.7*,11.1,-12.0,0.6,24.9,23.1
CCOc1ccc(NC(=S)N/N=C(\C)Cc2ccc(OC)cc2)cc1,17.5,-5.3,15.2,4.7,32.1,·
COc1ccc(-c2cc(N3CCCC3)n3ncnc3n2)cc1,29.3,19.2,10.6,11.2,30.6,·
COc1ccc(Cl)cc1NC(=O)COC(=O)CCNS(=O)(=O)c1cccs1,-11.8,-11.6,11.3,·,4.2,·
COc1ccc(NC(=O)C2CCN(c3cc(C)nc(-c4ccccc4)n3)CC2)cc1,43.3*,22.4,19.5,44.3,38.2,29.6
